Assay results taken from PubChem BioAssay AID1159580 (chemical genetic matrix, 2015).
The whole screen tested about 5,500 compounds, of which about 2,000 (36%) were called active. Inconclusive results (about 18%) are left out. Rule as the data show it: active = normalized growth mostly below about 0.91 (no sharp cut-off); inconclusive = no clear call, values can overlap the other calls; inactive = mostly above about 0.92. The list shows a part of the results.

Assay: chemical genetic growth profiling, strain panel (AID 1159580);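 also: tested at 20 µM; growth read once vehicle control cultures reached saturation at 30 °C; 1 = growth at the plate median or of vehicle wells; lower values mean less growth of the strain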
Details: growth OD
[1] = S. cerevisiae deletion strains, locus YAL040C, strain CLN3, active compounds read low
[2] = S. cerevisiae deletion strains, locus YCL061C, strain MRC1 (second series), active compounds read low
[3] = S. cerevisiae deletion strains, locus YDR363W, strain ESC2, active compounds read low
[4] = S. cerevisiae deletion strains, locus YER002W, strain NOP16, active compounds read low
[5] = S. cerevisiae deletion strains, locus YJR075W, strain HOC1, active compounds read low
[6] = S. cerevisiae deletion strains, locus YMR263W, strain SAP30, active compounds read low
[7] = S. cerevisiae deletion strains, locus YMR307W, strain GAS1, active compounds read low
[8] = S. cerevisiae deletion strains, locus YNL153C, strain GIM3, active compounds read low
[9] = S. cerevisiae deletion strains, locus YNL175C, strain NOP13, active compounds read low
[10] = S. cerevisiae deletion strains, locus YNL197C, strain WHI3, active compounds read low
[11] = S. cerevisiae deletion strains, locus YNL224C, strain SQS1, active compounds read low
[12] = S. cerevisiae deletion strains, locus YNL322C, strain KRE1, active compounds read low
[13] = S. cerevisiae deletion strains, locus YOR083W, strain WHI5 (second series), active compounds read low
[14] = S. cerevisiae deletion strains, locus YPL241C, strain CIN2, active compounds read low
[15] = S. cerevisiae deletion strains, locus YAL013W, strain DEP1, active compounds read low
[16] = S. cerevisiae deletion strains, locus YBR229C, strain ROT2, active compounds read low
[17] = S. cerevisiae deletion strains, locus YDL101C, strain DUN1, active compounds read low
[18] = S. cerevisiae deletion strains, locus YGR078C, strain PAC10, active compounds read low
[19] = S. cerevisiae deletion strains, locus YLR039C, strain RIC1, active compounds read low
[20] = S. cerevisiae deletion strains, locus YLR262C, strain YPT6, active compounds read low
[21] = S. cerevisiae deletion strains, locus YPL055C, strain LGE1, active compounds read low

Measured: normalized growth

NCC1OC(O[C@@H]2[C@H](O)C(OC3C(O)C(N)CC(N)C3OC3OC(CO)C(O)C(O)C3N)O[C@@H]2CO)C(N)C(O)C1O (stereo partly drawn)
inactive: [1] 1.07 | [2] 1 | [3] 1.02 | [4] 1.02 | [5] 1 | [6] 0.997 | [7] 1 | S. cerevisiae deletion strains, locus YNL128W, strain TEP1, active compounds read low 1.01 | [8] 1.03 | [9] 1.01 | [10] 1.01 | [11] 1.01 | [12] 0.993 | [13] 1.02 | [14] 1

CCc1cc2c(cc1C(=O)CC1(O)C(=O)Nc3ccc(Br)cc31)C(C)(C)CCC2(C)C (stereo not drawn)
inactive: [15] 1.01 | [16] 1.01 | S. cerevisiae deletion strains, locus YCL061C, strain MRC1, active compounds read low 1.02 | [17] 1.02 | S. cerevisiae deletion strains, locus YDL134C, strain PPH21, active compounds read low 1.01 | S. cerevisiae deletion strains, locus YDR150W, strain NUM1, active compounds read low 0.953 | S. cerevisiae deletion strains, locus YEL061C, strain CIN8, active compounds read low 0.978 | [18] 1.02 | S. cerevisiae deletion strains, locus YHR030C, strain SLT2, active compounds read low 1.02 | S. cerevisiae deletion strains, locus YHR087W, strain rtc3, active compounds read low 0.961 | S. cerevisiae deletion strains, locus YJR043C, strain POL32, active compounds read low 1.01 | [5] 0.979 | [19] 1.03 | S. cerevisiae deletion strains, locus YLR058C, strain SHM2 (second series), active compounds read low 1.01 | S. cerevisiae deletion strains, locus YLR085C, strain ARP6, active compounds read low 1.02 | [20] 1.01 | S. cerevisiae deletion strains, locus YML094W, strain GIM5, active compounds read low 0.997 | S. cerevisiae deletion strains, locus YMR219W, strain ESC1, active compounds read low 1 | [6] 1.06 | [7] 0.959 | [8] 1.01 | S. cerevisiae deletion strains, locus YNL298W, strain CLA4 (second series), active compounds read low 0.998 | [12] 1.01 | S. cerevisiae deletion strains, locus YNR030W, strain Alg12, active compounds read low 1.01 | [21] 0.921 | [14] 1.02 | S. cerevisiae deletion strains, locus YPR135W, strain CTF4, active compounds read low 1.06

CC(C)C(=O)c1c(C(C)C)nn2ccccc12
inactive: [15] 0.972 | [1] 1.06 | [2] 0.985 | [3] 0.995 | [4] 0.983 | [18] 0.984 | S. cerevisiae deletion strains, locus YGR229C, strain SMI1, active compounds read low 0.942 | [5] 0.991 | [9] 0.985 | [10] 0.985 | [11] 0.962 | [12] 0.985 | [13] 0.936 | [21] 0.967

CC1=CCC2C3(C)C1=CC(=O)OC3CC1C(C)(C)CC(O)C(O)C12C (stereo not drawn)
inactive: S. cerevisiae deletion strains, locus YBR021W, strain FUR4, active compounds read low 0.993 | [16] 1.02 | S. cerevisiae deletion strains, locus YCL029C, strain bik1, active compounds read low 1 | S. cerevisiae deletion strains, locus YDL035C, strain GPR1, active compounds read low 1.06 | S. cerevisiae deletion strains, locus YDL074C, strain BRE1, active compounds read low 1.07 | [17] 1.01 | S. cerevisiae deletion strains, locus YDL185W, strain tfp1, active compounds read low 0.996 | S. cerevisiae deletion strains, locus YDL192W, strain arf1, active compounds read low 1.01 | S. cerevisiae deletion strains, locus YDR101C, strain arx1, active compounds read low 1.02 | S. cerevisiae deletion strains, locus YDR162C, strain NBP2, active compounds read low 1.02 | S. cerevisiae deletion strains, locus YDR318W, strain mcm21, active compounds read low 0.981 | S. cerevisiae deletion strains, locus YDR388W, active compounds read low 0.994 | S. cerevisiae deletion strains, locus YDR502C, strain sam2, active compounds read low 0.998 | S. cerevisiae deletion strains, locus YER110C, active compounds read low 0.991 | S. cerevisiae deletion strains, locus YER155C, strain BEM2, active compounds read low 1 | S. cerevisiae deletion strains, locus YER167W, strain BCK2, active compounds read low 1.03 | S. cerevisiae deletion strains, locus YGL078C, strain dbp3, active compounds read low 1 | S. cerevisiae deletion strains, locus YGL086W, strain mad1, active compounds read low 0.995 | S. cerevisiae deletion strains, locus YGL248W, strain PDE1, active compounds read low 1.01 | S. cerevisiae deletion strains, locus YGR135W, strain pre9, active compounds read low 0.979 | S. cerevisiae deletion strains, locus YGR252W, strain gcn5, active compounds read low 0.96 | S. cerevisiae deletion strains, locus YHR079C, strain IRE1 (second series), active compounds read low 0.989 | S. cerevisiae deletion strains, locus YHR094C, strain hxt1, active compounds read low 0.99 | S. cerevisiae deletion strains, locus YHR129C, strain ARP1, active compounds read low 1.01 | S. cerevisiae deletion strains, locus YHR200W, strain rpn10, active compounds read low 0.983 | S. cerevisiae deletion strains, locus YIL066C, strain RNR3, active compounds read low 1.05 | S. cerevisiae deletion strains, locus YIL073C, strain SPO22, active compounds read low 1 | S. cerevisiae deletion strains, locus YIL125W, strain kgd1, active compounds read low 1.01 | S. cerevisiae deletion strains, locus YIR030C, strain dcg1, active compounds read low 0.986 | S. cerevisiae deletion strains, locus YJL095W, strain BCK1, active compounds read low 1.03 | S. cerevisiae deletion strains, locus YJL134W, strain LCB3, active compounds read low 1.01 | S. cerevisiae deletion strains, locus YJL168C, strain set2, active compounds read low 0.991 | S. cerevisiae deletion strains, locus YJL187C, strain SWE1 (second series), active compounds read low 1 | S. cerevisiae deletion strains, locus YKL009W, strain mrt4, active compounds read low 1.05 | S. cerevisiae deletion strains, locus YKL068W, active compounds read low 0.993 | S. cerevisiae deletion strains, locus YKL085W, strain MDH1 (second series), active compounds read low 0.991 | S. cerevisiae deletion strains, locus YKL085W, strain MDH1, active compounds read low 0.991 | S. cerevisiae deletion strains, locus YKL190W, strain CNB1, active compounds read low 1.01 | S. cerevisiae deletion strains, locus YKR001C, strain vps1, active compounds read low 1.02 | [19] 1.12 | S. cerevisiae deletion strains, locus YLR058C, strain SHM2, active compounds read low 1.04 | S. cerevisiae deletion strains, locus YLR102C, strain apc9, active compounds read low 0.991 | [20] 1.17 | S. cerevisiae deletion strains, locus YLR268W, strain sec22, active compounds read low 1.03 | S. cerevisiae deletion strains, locus YLR330W, strain CHS5, active compounds read low 1.01 | S. cerevisiae deletion strains, locus YLR371W, strain rom2, active compounds read low 1 | S. cerevisiae deletion strains, locus YLR418C, strain cdc73, active compounds read low 0.97 | S. cerevisiae deletion strains, locus YML016C, strain PPZ1, active compounds read low 1.01 | S. cerevisiae deletion strains, locus YML032C, strain rad52, active compounds read low 1 | S. cerevisiae deletion strains, locus YML124C, strain tub3, active compounds read low 0.993 | S. cerevisiae deletion strains, locus YMR078C, strain ctf18, active compounds read low 0.99 | S. cerevisiae deletion strains, locus YMR223W, strain ubp8, active compounds read low 0.989 | [6] 1.01 | [7] 1.09 | S. cerevisiae deletion strains, locus YNL067W, strain RPL9B, active compounds read low 0.997 | [8] 1.01 | S. cerevisiae deletion strains, locus YNL233W, strain BNI4, active compounds read low 0.999 | S. cerevisiae deletion strains, locus YNL250W, strain rad50, active compounds read low 0.962 | S. cerevisiae deletion strains, locus YNL271C, strain bni1, active compounds read low 1 | S. cerevisiae deletion strains, locus YNL298W, strain CLA4, active compounds read low 1.01 | S. cerevisiae deletion strains, locus YNL307C, strain MCK1, active compounds read low 0.999 | S. cerevisiae deletion strains, locus YNR052C, strain pop2, active compounds read low 0.998 | S. cerevisiae deletion strains, locus YOL012C, strain htz1 0.612 | S. cerevisiae deletion strains, locus YOL147C, strain pex11, active compounds read low 0.998 | S. cerevisiae deletion strains, locus YOR061W, strain CKA2, active compounds read low 1.06 | S. cerevisiae deletion strains, locus YOR069W, strain VPS5, active compounds read low 1.01 | S. cerevisiae deletion strains, locus YOR136W, strain idh2, active compounds read low 0.996 | S. cerevisiae deletion strains, locus YOR144C, strain elg1, active compounds read low 1 | S. cerevisiae deletion strains, locus YOR184W, strain ser1, active compounds read low 1.04 | S. cerevisiae deletion strains, locus YOR316C, strain cot1, active compounds read low 0.989 | [14] 1.01 | S. cerevisiae deletion strains, locus YPR119W, strain clb2, active compounds read low 0.987 | S. cerevisiae deletion strains, locus YPR141C, strain kar3, active compounds read low 1 | S. cerevisiae deletion strains, locus YPR163C, strain tif3, active compounds read low 1 | S. cerevisiae deletion strains, locus YPR167C, strain met16, active compounds read low 0.985 | S. cerevisiae deletion strains, strain wtn01, active compounds read low 1.01 | S. cerevisiae strains, strain wild type, active compounds read low 1.04
